Test results: ChEMBL document CHEMBL5308504, “Tm Shift (DSF) assay results for EUbOPEN Chemogenomics Library” (2023)
Values joined by “and” are separate entries in the source; they are usually repeats but may differ in a detail not shown here. Identical values can stand only once.

How the values were obtained:
[1] = biological target: Bromodomain-containing protein 4 (Homo sapiens) (UniProt O60885); settings: Compound concentration 20.0 uM, Protein concentration 2.0 uM, Result type QC Liability
[2] = biological target: T1, Transcription intermediary factor 1-alpha (Homo sapiens) (UniProt O15164); settings: Compound concentration 20.0 uM, Protein concentration 2.0 uM, Result type QC Liability
T1 sequence (whole entry): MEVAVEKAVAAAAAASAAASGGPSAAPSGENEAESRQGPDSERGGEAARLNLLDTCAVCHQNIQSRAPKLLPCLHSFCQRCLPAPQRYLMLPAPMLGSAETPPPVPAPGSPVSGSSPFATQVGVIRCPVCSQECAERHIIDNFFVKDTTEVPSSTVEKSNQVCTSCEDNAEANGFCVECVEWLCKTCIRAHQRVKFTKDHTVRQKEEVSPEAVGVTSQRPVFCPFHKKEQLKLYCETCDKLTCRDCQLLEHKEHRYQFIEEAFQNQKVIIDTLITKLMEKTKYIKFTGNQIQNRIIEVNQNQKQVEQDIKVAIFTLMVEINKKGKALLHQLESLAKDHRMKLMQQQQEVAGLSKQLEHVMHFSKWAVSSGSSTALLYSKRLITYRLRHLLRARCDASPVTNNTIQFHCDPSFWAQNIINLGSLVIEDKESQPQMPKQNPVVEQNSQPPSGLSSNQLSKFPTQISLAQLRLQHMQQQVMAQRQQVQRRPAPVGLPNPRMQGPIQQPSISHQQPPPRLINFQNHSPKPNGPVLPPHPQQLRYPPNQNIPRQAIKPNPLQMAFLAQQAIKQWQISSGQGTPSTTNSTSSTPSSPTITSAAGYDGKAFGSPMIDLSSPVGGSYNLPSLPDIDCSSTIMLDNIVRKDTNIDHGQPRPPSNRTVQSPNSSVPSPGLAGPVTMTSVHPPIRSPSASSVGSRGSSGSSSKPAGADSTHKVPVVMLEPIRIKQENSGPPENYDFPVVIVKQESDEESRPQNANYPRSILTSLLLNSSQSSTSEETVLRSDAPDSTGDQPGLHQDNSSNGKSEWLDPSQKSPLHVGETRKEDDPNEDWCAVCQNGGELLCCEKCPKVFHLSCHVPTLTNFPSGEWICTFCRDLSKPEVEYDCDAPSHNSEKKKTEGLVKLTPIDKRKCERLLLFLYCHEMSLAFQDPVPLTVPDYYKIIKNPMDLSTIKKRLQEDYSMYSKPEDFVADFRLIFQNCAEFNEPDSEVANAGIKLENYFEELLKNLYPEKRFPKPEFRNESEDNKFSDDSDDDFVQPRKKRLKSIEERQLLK

In the case of `CC[C@H](NC(=O)[C@H](C)NC)C(=O)N1C[C@@H](O)C[C@H]1Cc1c(-c2[nH]c3cc(F)ccc3c2C[C@@H]2C[C@H](O)CN2C(=O)[C@H](CC)NC(=O)[C@H](C)NC)[nH]c2cc(F)ccc12`, the ΔTm [1] is reported as -3.47 °C and the ΔTm [2] is reported as -3.97 °C.

Work on `CN1C(=O)Cc2ccc(-c3ccc(C[C@@H](C#N)NC(=O)[C@@H]4N[C@H]5CC[C@@H]4C5)c(F)c3)cc21` yielded a ΔTm [1] of -1.1 °C and a ΔTm [2] of 0.19 °C.

In the case of `CCOc1ccc(S(=O)(=O)Nc2ccc(Cl)cc2C#Cc2cnc(C(=O)O)cc2OC)c2ncccc12`, the ΔTm [1] is reported as -1.6 °C and the ΔTm [2] is reported as 0.27 °C.

For `CCN(CC)C/C=C/C(=O)Nc1cc2c(Nc3ccc(F)c(Cl)c3)ncnc2cc1OCC1CC1`, the ΔTm [1] was -1.26 °C and the ΔTm [2] was -0.54 °C.

In the case of `CC(C)c1nc2c(c3c1[C@H](c1ccc(C(F)(F)F)cc1)OC31CCOCC1)[C@H](O)CC(C)(C)C2`, the ΔTm [1] is reported as -0.03 °C and the ΔTm [2] is reported as 0.26 °C.

Compound `Cn1c(C2(NC(=O)c3ccc(NCC4CCCCC4)nc3)CCC2)nc2ccc(/C=C/C(=O)O)cc21` has a ΔTm [1] of 0.73 °C and a ΔTm [2] of 0.39 °C.

With `O=c1cc(C2CCNCC2)n2nc3cccc(Cl)c3c2[nH]1` the ΔTm [1] was -0.48 °C and the ΔTm [2] was 0.25 °C.

`CCOC(=O)C1Cc2ccccc2CN1C(=O)c1ccc(SC)s1` (stereo unspecified) showed a ΔTm [1] of -2.7 °C and a ΔTm [2] of -3.41 °C.

`N#C/C(=C\c1ccc(O)c(O)c1)C(=O)OCCc1cccs1` gave a ΔTm [1] of -0.61 °C and a ΔTm [2] of 0.49 °C.

Compound `O=C(O)Cc1cc(I)c(Oc2ccc(O)c(I)c2)c(I)c1` has a ΔTm [1] of -5.23 °C and a ΔTm [2] of -2.6 °C.

For `C[C@@]1(Cc2ccc(C#N)cc2)C(=O)N(c2cc(Cl)cc(Cl)c2)c2ncc(C(=O)NC3(c4nc(C5CCC5)no4)CC3)n21`, the ΔTm [1] was 10.3 °C and the ΔTm [2] was 0.39 °C.

Compound `CC(C)c1nc2c(c3c1[C@@H](c1ccc(C(F)(F)F)cc1)OC31CCOCC1)[C@@H](O)CC(C)(C)C2` has a ΔTm [1] of -1.67 °C and a ΔTm [2] of 0.17 °C.

`COc1cccc(Cn2cc(C(=O)Nc3ccc(C)c(S(=O)(=O)N4CCOCC4)c3)c(-c3ccc(C)cc3)n2)c1` was tested, and the ΔTm [1] was 1.27 °C and the ΔTm [2] was 4.1 °C.

`O=C(Nc1cc2cc[nH]c(=O)c2cc1Cl)[C@H]1CNC[C@@H]1c1cccnc1` showed a ΔTm [1] of -1.63 °C and a ΔTm [2] of -2.69 °C.

In the case of `C[C@H](CCOc1cccc(CC(=O)O)c1)N(Cc1cccc(C(F)(F)F)c1Cl)CC(c1ccccc1)c1ccccc1`, the ΔTm [1] is reported as -6.66 °C and the ΔTm [2] is reported as -0.56 °C.

Compound `CCNC1=N[C@@H]2[C@@H](O)[C@H](O)[C@@H](CO)O[C@@H]2S1` has a ΔTm [1] of -1.49 °C and a ΔTm [2] of -2.58 °C.

`CC1CCN(C(=O)[C@@H](CCn2cccc2C#N)NS(=O)(=O)c2cccc3[nH]ccc23)CC1` showed a ΔTm [1] of -1.03 °C and a ΔTm [2] of 0.52 °C.

`O=C1Nc2ccc(I)cc2/C1=C/c1cc(Br)c(O)c(Br)c1` was tested, and the ΔTm [1] was -0.9 °C and the ΔTm [2] was -2.17 °C.

Compound `C=CC(=O)Nc1ccc(C(=O)Nc2[nH]nc3c2CN(C(=O)N[C@H](CN(C)C)c2ccccc2)C3(C)C)cc1` has a ΔTm [1] of 0.61 °C and a ΔTm [2] of -2.21 °C.

In the case of `C[C@@H]1Cc2c([nH]c3ccccc23)[C@@H](c2c(F)cc(/C=C/C(=O)O)cc2F)N1CC(C)(C)F`, the ΔTm [1] is reported as 0.36 °C and the ΔTm [2] is reported as -0.62 °C.

Compound `CN1CCN(c2ccc(-n3cc(-c4ccncc4OCC4CCNCC4)cn3)cc2)CC1` has a ΔTm [1] of -1.52 °C and a ΔTm [2] of -2.76 °C.

For `C[C@@H]1C[C@H](C)CN(c2ncc(Cl)c(Nc3ccc4c(c3)cc(OC(C)(C)C(=O)O)c(=O)n4C)n2)C1`, the ΔTm [1] was -0.93 °C and the ΔTm [2] was 0.15 °C.

`Nc1ncnc2c1c(I)cn2[C@@H]1O[C@H](CO)[C@@H](O)[C@H]1O` showed a ΔTm [1] of -1.9 °C and a ΔTm [2] of -4 °C.

`CN1CCC(C#N)(NC(=O)[C@@H](NC(=O)N2CCOCC2)C(C)(C)C)CC1` gave a ΔTm [1] of 0.17 °C and a ΔTm [2] of 0.14 °C.

Compound `CNc1nc(Nc2ccc(C(=O)N3CCOCC3)cc2OC)ncc1Cl` has a ΔTm [1] of -0.71 °C and a ΔTm [2] of -2.04 °C.

`CC(C)NC(=O)[C@H]1CCC[C@H]1Nc1nc(Nc2ccc(C(=O)N(C)C3CCN(C)CC3)cc2)ncc1Cl` was tested, and the ΔTm [1] was -1.48 °C and -0.92 °C and the ΔTm [2] was 0.3 °C and -2.89 °C.

For `C[C@@H]1COCCN1c1cc(=O)n2c(n1)N(Cc1cncc(Cl)c1)[C@H](C(F)(F)F)CC2`, the ΔTm [1] was -0.07 °C and the ΔTm [2] was -0.61 °C.

With `CCN(CC)C(=O)C1CN2CCc3cc(OC)c(OC)cc3C2CC1OC(C)=O` (stereo unspecified) the ΔTm [1] was -0.18 °C and the ΔTm [2] was 0.29 °C.

For `CC(C)[C@H](CO)Nc1nc(Nc2ccc(C(=O)O)c(Cl)c2)c2ncn(C(C)C)c2n1`, the ΔTm [1] was 0.61 °C and the ΔTm [2] was -2.66 °C.

`CC1(C)CCN(C(=O)C2CN(c3c4c(nc5ccnn35)CCNCC4)C2)C1` was tested, and the ΔTm [1] was -0.32 °C and the ΔTm [2] was 0.23 °C.

With `COCCN1CCN(CCn2ccc(Nc3ncc4c(n3)-c3c(nn(C)c3-c3ccccc3)C[C@H]4C)n2)CC1` the ΔTm [1] was -1.68 °C and the ΔTm [2] was -2.88 °C.

Compound `O=C(CCCCCCc1ccccc1)c1ncc(-c2ccccn2)o1` has a ΔTm [1] of -1.06 °C and a ΔTm [2] of -0.23 °C.

`CC(C)(C[C@H]1CN(S(=O)(=O)c2cccc(C(F)(F)F)c2)c2cc(-c3cc(F)cc(OC(F)F)c3)ccc2O1)C(=O)O` was tested, and the ΔTm [1] was -6.18 °C and the ΔTm [2] was -2.16 °C.
